The structures appear in SMILES notation. About 83,000 compounds went through this panel and 20% of them were active in at least one assay; those are over-represented in the sample as a whole.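 Interpretation: 100, growth as untreated; towards 0, rising growth inhibition; 0, no net growth; 0 to -100, cell death. Compounds scoring below 10 were considered active.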 Unmarked numbers belong to inactive results. Calls of active or inactive are those of the source.

Test systems include HCT-15 colon; SNB-75 CNS; SNB-19 CNS; U251 CNS; PC-3 prostate; SK-MEL-5 melanoma; UACC-62 melanoma; LOX IMVI melanoma; SK-MEL-28 melanoma; SK-MEL-2 melanoma; EKVX NSCLC; SN12C renal; UO-31 renal; TK-10 renal; ACHN renal; CAKI-1 renal; A498 renal; CCRF-CEM leukemia; MOLT-4 leukemia.
Common to all, as to assay: NCI-60 one-dose screen, 48 h (100 = growth as untreated, 0 = no growth, -100 = all killed)
Holding throughout (conditions): 10 µM unless noted

For `CCCCCc1ccc(S(=O)(=O)Nc2ccc3nc(N)oc3c2)cc1`, the growth in the assay with HCT-15 colon is 82.5%; in the assay with SNB-75 CNS, 40.7%; with SNB-19 CNS, 66.3%; in the assay with U251 CNS it was 71.5%; with PC-3 prostate, 57.2%; with SK-MEL-5 melanoma, 4.66% (active). Further, the growth is 43.7% in the assay on UACC-62 melanoma; 36.3% with LOX IMVI melanoma; 74.7% in the assay on SK-MEL-28 melanoma; 101% in the assay on SK-MEL-2 melanoma; 33.2% in the assay with EKVX NSCLC; 58.8% with SN12C renal. Also, the growth in the assay on UO-31 renal was 35.8%; with TK-10 renal, 84.6%; in the assay with ACHN renal, 60.3%; with CAKI-1 renal it was 51.1%; with A498 renal, 32.6%; in the assay with CCRF-CEM leukemia, 51.8%. In addition, in the assay on MOLT-4 leukemia, the growth was 37.1%.

Regarding `N#Cc1c(-c2ccccc2)nc2c(c(-c3ccc(Cl)cc3)nn2-c2ccccc2)c1-c1ccc([N+](=O)[O-])cc1`, the growth in the assay on HCT-15 colon is 99.4%; in the assay on SNB-75 CNS it was 88.3%; with SNB-19 CNS, 90.9%; with U251 CNS it was 95.3%; with PC-3 prostate, 88.7%; in the assay with SK-MEL-5 melanoma, 99.2%. The growth was 86.5% with UACC-62 melanoma; 94.7% in the assay on LOX IMVI melanoma; 102% in the assay on SK-MEL-28 melanoma; 104% in the assay on SK-MEL-2 melanoma; 103% with EKVX NSCLC; 105% in the assay with SN12C renal. Also, the growth in the assay with UO-31 renal is 81.2%; with TK-10 renal it was 121%; in the assay on ACHN renal it was 97.5%; with CAKI-1 renal, 79%; in the assay on A498 renal it was 99.7%; in the assay with CCRF-CEM leukemia, 90.6%. Moreover, the growth with MOLT-4 leukemia was 97.1%.

For the compound `CNCC[C@H](Oc1cccc2ccccc12)c1cccs1`, the growth with HCT-15 colon is 101%; in the assay on SNB-75 CNS, 61.5%; in the assay with SNB-19 CNS, 97.8%; with U251 CNS, 85.3%; in the assay on PC-3 prostate, 68.9%; in the assay on SK-MEL-5 melanoma, 93%. The growth in the assay on UACC-62 melanoma is 91.3%; in the assay with LOX IMVI melanoma it was 74.1%; with SK-MEL-28 melanoma, 91.5%; in the assay on SK-MEL-2 melanoma it was 104%; in the assay on EKVX NSCLC it was 78.9%; in the assay with UO-31 renal it was 63.7%. For the same compound, the growth was 90% with TK-10 renal; 96.9% in the assay on ACHN renal; 88.4% in the assay with CAKI-1 renal; 111% in the assay with A498 renal; 91.9% in the assay with CCRF-CEM leukemia; 50.4% in the assay on MOLT-4 leukemia.

For the compound `COc1ccc(Oc2ccc(/C=C/C(=O)c3ccc(OC)c(OC)c3)cc2)cc1`, the growth in the assay with HCT-15 colon is 61.5%; in the assay with SNB-75 CNS, 72.5%; in the assay on SNB-19 CNS, 85.8%; in the assay with U251 CNS, 68.9%; in the assay with PC-3 prostate, 81.6%; in the assay with SK-MEL-5 melanoma, 75.3%. Further, the growth in the assay on UACC-62 melanoma is 67.5%; in the assay with LOX IMVI melanoma, 53.7%; in the assay on SK-MEL-28 melanoma, 93.7%; with SK-MEL-2 melanoma it was 89%; with EKVX NSCLC it was 79.4%; in the assay with SN12C renal it was 86.7%. Further, the growth in the assay on UO-31 renal was 70.9%; in the assay with TK-10 renal, 105%; in the assay on ACHN renal it was 92.5%; with CAKI-1 renal, 85.5%; in the assay on A498 renal, 90.3%; in the assay with CCRF-CEM leukemia it was 70.3%. In the assay with MOLT-4 leukemia, the growth is -9.69% (active).

Take `C=C(C)[C@@H]1CC[C@]2(C)[C@H](C=CC3=C4C[C@@](C)(CO)CC[C@]4(C)CC[C@]32C)[C@@]1(C)CCCN`: the growth in the assay on HCT-15 colon is -82% (active); with SNB-75 CNS it was -6.45% (active); in the assay on SNB-19 CNS, 34.3%; with U251 CNS, -64.5% (active); with PC-3 prostate, -34% (active); with SK-MEL-5 melanoma it was 17.5%. Further, the growth was 77.6% in the assay with UACC-62 melanoma; -100% (active) with LOX IMVI melanoma; -79.8% (active) in the assay on SK-MEL-28 melanoma; -52.5% (active) in the assay with SK-MEL-2 melanoma; 42.5% in the assay with EKVX NSCLC; -13.4% (active) in the assay with SN12C renal. Moreover, the growth in the assay with UO-31 renal is 47.2%; in the assay with TK-10 renal it was -68.4% (active); with ACHN renal it was -94.9% (active); in the assay on CAKI-1 renal it was -81.6% (active); with CCRF-CEM leukemia it was 0.791% (active); with MOLT-4 leukemia, -10.5% (active).

For `O=C1Nc2ccc(Cl)cc2/C1=C/c1ccc[nH]1`, the growth with HCT-15 colon was 34.2%; in the assay on SNB-75 CNS, 114%; in the assay on SNB-19 CNS it was 106%; in the assay with U251 CNS it was 100%; with PC-3 prostate, 111%; in the assay on SK-MEL-5 melanoma it was 77.5%. The growth in the assay on UACC-62 melanoma is 102%; in the assay with LOX IMVI melanoma, 95.5%; in the assay on SK-MEL-28 melanoma it was 129%; with SK-MEL-2 melanoma, 96.2%; in the assay on EKVX NSCLC, 32.8%; with SN12C renal, 87.5%. For the same compound, the growth in the assay with UO-31 renal was 47.7%; in the assay with TK-10 renal, 61.4%; in the assay on ACHN renal, 59.6%; with CAKI-1 renal it was 45.7%; in the assay on A498 renal, 134%; in the assay with CCRF-CEM leukemia, 96.2%. Besides, in the assay with MOLT-4 leukemia, the growth was 83.4%.

Take `C=C1SC(=Nc2ccccc2Cl)N(C(=O)c2sc3ccccc3c2Cl)C1(C)C`: the growth in the assay on HCT-15 colon was 81.4%; with SNB-75 CNS, 42.6%; with SNB-19 CNS it was 42.9%; in the assay on U251 CNS it was 49.2%; in the assay with PC-3 prostate it was 30.7%; in the assay with SK-MEL-5 melanoma it was 66.7%. Besides, the growth is 60% in the assay with UACC-62 melanoma; 77.3% with LOX IMVI melanoma; 113% in the assay with SK-MEL-28 melanoma; 151% in the assay with SK-MEL-2 melanoma; 54.4% in the assay with EKVX NSCLC; 107% in the assay on UO-31 renal. The growth in the assay with TK-10 renal was 107%; in the assay with ACHN renal, 46.1%; in the assay with CAKI-1 renal it was 49%; in the assay with A498 renal, 90.5%; in the assay with CCRF-CEM leukemia, 19.8%; with MOLT-4 leukemia, 20.3%.

With `CCN(CC)CCCC(Cc1ccccc1)Nc1c2ccc(Cl)cc2nc2ccc(OC)cc12` (centres undefined), the growth in the assay with HCT-15 colon was 2.58% (active); with SNB-75 CNS it was 10.6%; with SNB-19 CNS it was 34.7%; with U251 CNS it was 9.64% (active); with PC-3 prostate it was 44.8%; in the assay on SK-MEL-5 melanoma, -93.6% (active). The growth in the assay with UACC-62 melanoma is -61.2% (active); in the assay with LOX IMVI melanoma, -67.8% (active); with SK-MEL-28 melanoma it was -79.3% (active); in the assay on SK-MEL-2 melanoma it was 7.91% (active); with EKVX NSCLC, 26.6%; in the assay with SN12C renal, 73.6%. The growth in the assay on UO-31 renal is -39.6% (active); in the assay with TK-10 renal, -2.6% (active); in the assay on ACHN renal, -39.2% (active); in the assay on CAKI-1 renal, 32.6%; in the assay on A498 renal it was 46.8%; in the assay with CCRF-CEM leukemia, -0.463% (active). The growth in the assay on MOLT-4 leukemia was 4.64% (active).

Values taken from PubChem BioAssay (NCI).
